# Sampled rows, rich in hits. Any-hit rate of the full collection: about 8.9%.
# ALDH1A1 block: inhibitors of human aldehyde dehydrogenase 1A1; AID 1030; P00352; 7.3% of 220,000 active; Purified ALDH1A1, NADH fluorescence, propionaldehyde substrate; Potency, µM (doses to about 75.3 µM), for inactives: at the top dose activity, negative = inhibition, most hits filed as inhibitors; active means well fitted inhibition curve with a large enough effect, not every such curve was filed as active; inconclusive means small, poorly fitted or top-dose-only effect, or another doubt; inactive means no such curve, though single readings can be large or run the other way;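 further: potency means the concentration at half of the fitted maximal effect; plate controls were no enzyme wells and a reference inhibitor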
# IMPase Li cell: cell-permeable IMPase inhibitors with lithium potentiation; CHO-M1 cells, IP1 TR-FRET (IP-One), carbachol + lithium; Potency, µM (doses to about 59.4 µM), without a hit: at the top dose activity, negative = IMPase inhibition, most hits filed as inhibitors; 0.35% of 210,000 active; AID 1457;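 further: IP1 builds up when IMPase is blocked and the TR-FRET signal falls; potency means the concentration at half of the fitted maximal effect; plate controls were basal vehicle for no effect and high inhibitor control for full effect; nearly all actives have a fitted effect of over 50% in size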
#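 CHO cells stably expressing M1 receptor (2000/well) were cultured 16–30 h, then exposed to compounds with a small lithium addition for 30 min at 37C. IP1 was measured by TR-FRET competition; AC50 from Hill fits.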
# HPGD block: HPGD (human) dehydrogenase inhibition; P15428; purified HPGD, NADH fluorescence kinetic, PGE2 substrate; Potency, µM, inactives show at the top dose activity change, negative = inhibition, actives largely listed as inhibitors; 4.3% of 150,000 active; AID 894; active means well fitted inhibition curve with a large enough effect, not every such curve was filed as active; inconclusive means small, poorly fitted or top-dose-only effect, or another doubt; inactive means no such curve, though single readings can be large or run the other way; further: potency means the concentration at half of the fitted maximal effect
#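 20 nM HPGD preincubated 15 min at room temperature with compound in 50 mM Tris-HCl pH 8, 0.01% Tween 20. Started with 1 mM NAD+ and 30 uM prostaglandin E2; NADH fluorescence (360/450 nm) read 5 times over 30-s intervals, last minus first.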
# 12-hLO inh: 12-hLO (ALOX12) enzyme inhibition | Potency, µM (top dose mostly 57.1 µM), for inactives: at the top dose activity change, negative = inhibition, usual class: inhibitors | 0.12% of 150,000 active | purified 12-hLO, xylenol orange hydroperoxide absorbance; further: potency means the concentration at half of the fitted maximal effect; nearly all actives have a fitted effect of over 55% in size
#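 Xylenol orange chromogenic assay: hydroperoxide from 12hLO oxidises Fe(II), giving red-shifted Fe(III)-XO absorbance. Conditions: 150 nM enzyme, 40 uM arachidonic acid, 25 mM Hepes pH 7.0, 0.01% Triton X-100, 30 min, room temperature.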
# IMPase inh: cell-permeable inhibitors of inositol monophosphatase (IMPase); inhibition (IP1 accumulation), % at 46.1 µM; P97697; CHO-M1 cells, IP1 accumulation, HTRF TR-FRET ratio; 120,000 tested, under 10 active; active means well fitted curve in the direction sought with a large enough effect in the signal ratio, not every such curve was filed as active; inconclusive means small, poorly fitted or top-dose-only effect, or a change in a side signal; inactive means no such curve, though single readings can be large or run the other way; the % refers to the signal ratio;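 further: cells stimulated with carbachol in lithium chloride buffer; plate controls were DMSO basal wells for no effect and reference inhibitor wells for full effect; higher means more IMPase inhibition seen as more IP1 and lower FRET ratio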
#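 CHO-M1, 2000 cells/well, cultured 16–30 h; cpd up to 46 uM; carbachol (50 uM solution, stimulation buffer w/ 50 mM LiCl, pH 7.4), 30 min 37C; IP-One TR-FRET, 10 min RT; Ex 320/Em 665, 620; Hill-fit AC50.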
# NPSR antag: antagonists of human neuropeptide S receptor cAMP signaling; CHO-NPSR cells, cAMP TR-FRET, antagonist mode; Potency, µM (top dose mostly 38.3 µM), without a hit: top-dose activity change, negative = inhibition, most hits filed as inhibitors; 1% of 220,000 active; further: potency means the concentration at half of the fitted maximal effect; nearly all actives have a fitted effect of over 50% in size
# Target sequence (Q6W5P4 whole entry, looked up): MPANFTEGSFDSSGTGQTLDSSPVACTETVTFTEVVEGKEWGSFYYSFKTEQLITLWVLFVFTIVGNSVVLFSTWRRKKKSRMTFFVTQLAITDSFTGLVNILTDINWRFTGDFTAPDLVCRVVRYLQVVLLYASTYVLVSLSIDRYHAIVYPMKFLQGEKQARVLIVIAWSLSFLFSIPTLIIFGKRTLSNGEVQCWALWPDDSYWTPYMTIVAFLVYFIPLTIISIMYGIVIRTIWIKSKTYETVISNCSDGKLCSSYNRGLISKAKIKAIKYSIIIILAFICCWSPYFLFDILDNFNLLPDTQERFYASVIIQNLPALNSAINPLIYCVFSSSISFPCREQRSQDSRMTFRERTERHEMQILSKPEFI
# Numbers without * were called inactive; ? = inconclusive; . = no result given; [ ] = dose if it differs, or a comment. Unless noted, the call rests on the fitted dose curve; in most records, active means well fitted curve in the direction sought with a large enough effect; inconclusive means small, poorly fitted or top-dose-only effect, or another doubt; inactive means no such curve, though single readings can be large; an effect the other way counts as inactive or inconclusive. Unless noted, on the % scale 0 is the no-effect control and ±100 the full control effect.
SMILES,ALDH1A1 block,IMPase Li cell,HPGD block,12-hLO inh,IMPase inh,NPSR antag
O=C(Nc1ccccc1C(=O)O)c1cccc(S(=O)(=O)N2CCCC2)c1,.,.,.,.,-7,.
O=C1/C(=C/C=C/c2ccco2)SC(=S)N1c1ccc(O)cc1,.,.,.,.,.,-22%
Cc1c(N=Cc2ccncc2)c(=O)n(-c2ccccc2)n1C,?,-11%,-13%,1%,-4,-2%[46.1 µM]
Cc1nnc2sc(-c3ccncc3)nn12,-4%,6%[38.3 µM],-12%,-2%,0,15%[46.1 µM]
O=C(CNC(=O)C(c1ccccc1)c1ccccc1)OCc1ccccc1,-4%,8%,.,.,.,8%
CC(C)(C)NCc1cc2ccccc2[nH]c1=O,20µM*,31%[38.3 µM],?,-16%,-7,8%[46.1 µM]
CCOC(=O)c1c(C)[nH]c(C(=O)OCC(=O)N2CC(C)OC(C)C2)c1C (stereo not drawn),-1%,25%[38.3 µM],-10%,1%,-6,-13%[46.1 µM]
O=C(O)C(=O)/C=C(\O)c1ccc(Br)cc1,-7%[13.5 µM],-13%,-7%,-7%[11.4 µM],.,.
OC(CN1c2ccccc2Sc2ccccc21)Cn1nnc2ccccc21 (stereo not drawn),?,25%,-23%,0%,11,-19%[46.1 µM]
Cc1ccc(C(=O)Oc2oc(-c3ccco3)nc2C=Nc2ccccc2)cc1,?,0%[38.3 µM],7.1µM*,4%,3,-22%[46.1 µM]
CCOC(=S)N/C(=N\S(C)(=O)=O)c1ccccc1,.,.,.,.,.,-19%
CCn1ccnc1CN(C)Cc1cn[nH]c1-c1ccc(F)cc1F,2%,16%,.,.,.,8%
CCOc1ccc(C(CC(=O)O)NC(=O)c2ccco2)cc1 (stereo not drawn),-3%,3%,-17%,-2%,-6,4%[46.1 µM]
CCN1CC2CCCC3(C1)C(=O)NC1(CCCCC1)N=C23 (stereo not drawn),32µM*,28%[38.3 µM],-10%,1%,-3,10%[46.1 µM]
Cc1cc(C(=O)Nc2nc3c(s2)CCCC3)no1,11µM*,21%[38.3 µM],-18%,1%,4,-22%[46.1 µM]
CCOC(=O)c1cc(C)sc1N1C(=O)C2C3C=CC(C3)C2C1=O (stereo not drawn),4%,3%[38.3 µM],5%,3%,-1,-1%[46.1 µM]
O=C(O)c1ccccc1C(=O)c1ccc(N2CCOCC2)c([N+](=O)[O-])c1,6%,0%,.,.,.,9%
COc1ccc(Br)cc1[C@@H]1Nc2ccc(C(=O)O)cc2[C@@H]2C=CC[C@@H]21,.,.,.,.,-6,.
CCc1ccc(-n2c(CSc3nnnn3-c3ccccc3)nc3ccccc3c2=O)cc1,1.4µM*,28%[38.3 µM],-11%,-2%,-3,-8%[46.1 µM]
COCC(=O)Nc1ccc(C)c(Cl)c1,-4%,?,14µM*,1%,-2,19%[46.1 µM]
CC1=CC(=O)c2c(O)ccc(O)c2C1=O,32µM*,24%,.,.,.,?
CCOc1ccc(C(=O)NC(=S)NC2CCCC2)cc1[N+](=O)[O-],13µM*,3%,-11%,28µM*,.,-20%
COCC(O)CSc1c([N+](=O)[O-])nc(C)n1Cc1ccc(OC)c([N+](=O)[O-])c1 (stereo not drawn),25µM*,4%,-4%,4%,-1,-12%[46.1 µM]
O=C(Nc1ccc(F)c(F)c1)c1ccc(F)c(S(=O)(=O)N2CCC3(CC2)OCCO3)c1,-15%,9%,.,.,.,-1%
COc1ccc(NC(=S)Nc2ccc3nsnc3c2)cc1,22µM*,-11%,-4%,-3%,.,-57%
O=c1[nH]c(SCc2n[nH]c(=S)n2-c2ccccc2)nc2sc3c(c12)CCC3,-8%,25%[38.3 µM],13µM*,-1%,-10,-11%[46.1 µM]
CCOc1cc(/C=N/n2cnnc2)ccc1OS(=O)(=O)c1ccccc1,13µM*,9%,.,.,.,-8%

# High-throughput results from PubChem BioAssay.
